{"source": "PubChem BioAssay AID1259418", "about": "(Broad Institute, 2018)", "note": "The whole screen tested about 3,400 compounds, of which about 840 (25%) were called active. Roughly 11% stayed inconclusive and do not appear here. A selection follows. Measured potencies and affinities stand elsewhere. Unmarked numbers belong to inactive results.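 The calls were made as follows: active = fitted half-maximal concentration of signal decrease at or below twice the sample's top tested concentration; inconclusive = flat curve between -70 and -30 percent, or poor fit; inactive = flat within 30 percent, signal rise, or potency above limit.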", "data": [{"assay": "inhibitors of Toxoplasma growth in IFN-γ-primed HeLa – cell-based, ME49Luc, luciferase, 72 h, dose response (AID 1259418)", "conditions": "T. gondii ME49Luc in IFN-y HeLa, active compounds read low, -100% = high-dose IFN-γ control wells; at 19.5 µM unless noted", "values": [{"smiles": "Cc1ccc(C)c(-c2coc(-c3ccc(NC(=O)Nc4cc(F)ccc4F)cc3)n2)c1", "max activity": "18.4% [at 0.16 µM]"}, {"smiles": "CCOc1cc(C(=O)Nc2ccc3c(c2)CCC(=O)N3)cc(OCC)c1OCC", "max activity": "7.32%"}, {"smiles": "Cc1ccc(-c2coc(-c3ccc(NC(=O)CC(C)C)cc3)n2)cc1", "max activity": "33%"}, {"smiles": "Clc1ccc(-c2nc(NCc3cccnc3)c3ccccc3n2)cc1", "max activity": "-32.4% [at 0.35 µM]"}, {"smiles": "COc1ccc(-c2nc3c(s2)CN(S(=O)(=O)c2cccs2)CC3)cc1", "max activity": "12.1% [at 0.16 µM]"}, {"smiles": "O=S(=O)(c1cccs1)N1CCCCN2[C@H](C1)[C@@H](c1ccc(/C=C/c3ccccc3)cc1)[C@@H]2CO", "max activity": "11.8% [at 10 µM]"}, {"smiles": "COCCCN1CCc2nc(SCc3nc(-c4cccc(Cl)c4)oc3C)[nH]c(=O)c2C1", "max activity": "33.5% [at 0.35 µM]"}, {"smiles": "O=C(NCC1CC1)C1CN(C(=O)c2ccoc2)CC12CCOCC2", "note": "(configuration not stated)", "max activity": "17.9% [at 10 µM]"}, {"smiles": "Cc1ccc(-n2ncc3c(NC4CCCCCCCCCCC4)ncnc32)c(C)c1", "max activity": "53.2% [at 10 µM]"}, {"smiles": "Oc1[nH]c2ccccc2c1N=Nc1nc(Nc2ccccc2)nc(N2CCOCC2)n1", "max activity": "12.6% [at 10 µM]"}, {"smiles": "CCN(CC)Cc1cn2c(n1)CN(C(=O)c1cnc(C)cn1)CC2", "max activity": "-25.1% [at 10 µM]"}, {"smiles": "CCc1nc(OCC(=O)Nc2cccc(C)c2C)c2ccccc2n1", "max activity": "34.5%"}, {"smiles": "COc1ccccc1CNC(=O)CCC1N=C2c3ccccc3N=C(SCc3cc(=O)n4ccccc4n3)N2C1=O", "note": "(configuration not stated)", "max activity": "-7.46% [at 0.16 µM]"}, {"smiles": "CN1CCCN(C(=O)c2cc3c(c4ccccc4n3CC3CC3)n2S(C)(=O)=O)CC1", "max activity": "11.9% [at 5 µM]"}, {"smiles": "CC(C)c1cc(C2CCCN2C(=O)c2cc(C(F)(F)F)nn2C)on1", "note": "(configuration not stated)", "max activity": "9.25% [at 0.35 µM]"}, {"smiles": "COc1ccc(NC(=O)CN2CCC3(CC2)N=C(c2ccc(F)cc2)C(=O)N3)cc1", "max activity": "-27.9% [at 1.35 µM]"}, {"smiles": "Cc1nc(CCNC(=O)[C@H]2CCCN2C(=O)c2cccc(Br)c2)cs1", "max activity": "23.4% [at 0.16 µM]"}, {"smiles": "Cc1nc(CCNC(=O)[C@H]2CCCN2C(=O)c2ccc(F)cc2)cs1", "max activity": "-9.63% [at 0.16 µM]"}, {"smiles": "O=C(NCCc1csc(-c2ccccc2)n1)[C@H]1CCCN1C(=O)c1ccc(Br)cc1", "max activity": "-11% [at 0.16 µM]"}, {"smiles": "O=C(NCCc1csc(-c2ccccc2)n1)[C@H]1CCCN1C(=O)c1ccc(F)cc1", "max activity": "-10.4% [at 0.16 µM]"}, {"smiles": "NC(=O)C1(N2CCCCC2)CCN(c2ccc(NC(=O)c3ccc(Cl)cc3)cc2C(=O)O)CC1", "max activity": "20.8%"}, {"smiles": "CCN1C(=O)CCCC12CCCN(C(=O)c1ccc3ncccc3c1)C2", "note": "(configuration not stated)", "max activity": "-6.92% [at 5 µM]"}, {"smiles": "Cc1ccccc1C(=O)N1CCC(N2CCOCC2)CC1C(=O)O", "note": "(configuration not stated)", "max activity": "15.5%"}, {"smiles": "Cc1ccc(C)c(-c2coc(-c3ccc(NC(=O)COc4ccccc4C)cc3)n2)c1", "max activity": "-11.5%"}, {"smiles": "N#C[C@@H]1[C@@H](c2ccc(C#Cc3cccnc3)cc2)[C@@H](CO)N1C(=O)NC1CCCCC1", "max activity": "-10.3% [at 10 µM]"}, {"smiles": "COCC(=O)N1[C@H](C#N)[C@H](c2ccc(C#Cc3ccccc3F)cc2)[C@H]1CO", "max activity": "-13.1% [at 10 µM]"}, {"smiles": "Cc1cc(C)n(C)c(=O)c1C(=O)N1CCOC(C(F)(F)F)C1", "note": "(configuration not stated)", "max activity": "34.4%"}, {"smiles": "Cc1ccc(-c2coc(-c3ccc(NC(=O)CC(C)C)cc3)n2)c(C)c1", "max activity": "14.2% [at 10 µM]"}, {"smiles": "CCN(C)C(=O)c1cnc(-c2noc3cc(N4CCCCC4)ccc23)s1", "max activity": "35.7% [at 10 µM]"}, {"smiles": "COc1ccc(NC(=O)Nc2ccc(-c3nc(-c4cccc(Br)c4)co3)cc2)cc1OC", "max activity": "8.18% [at 0.35 µM]"}, {"smiles": "O=C(Nc1ccc(-c2nc(-c3ccccc3)co2)cc1)Nc1ccc(F)cc1F", "max activity": "65.6%"}, {"smiles": "COc1ccccc1CNC(=O)CCC1N=C2c3ccccc3N=C(SCc3ccc(F)cc3)N2C1=O", "note": "(configuration not stated)", "max activity": "14.5% [at 0.16 µM]"}, {"smiles": "O=C(CCC1N=C2c3ccccc3N=C(SCc3cccc(F)c3)N2C1=O)NCc1ccco1", "note": "(configuration not stated)", "max activity": "10.2%"}, {"smiles": "CCOC(=O)CSC1=Nc2ccccc2C2=NC(CCC(=O)NCc3ccc(F)cc3)C(=O)N12", "note": "(configuration not stated)", "max activity": "24.5% [at 2.6 µM]"}, {"smiles": "CCOC(=O)CSC1=Nc2ccccc2C2=NC(CCC(=O)NCc3ccccc3)C(=O)N12", "note": "(configuration not stated)", "max activity": "43.1%"}, {"smiles": "Cc1ccc(CSC2=Nc3ccccc3C3=NC(CCC(=O)NC4CCCCC4)C(=O)N23)cc1", "note": "(configuration not stated)", "max activity": "-23.8%"}, {"smiles": "O=C(CC1N=C2c3ccccc3N=C(SCc3cccc(F)c3)N2C1=O)NCc1ccccc1", "note": "(configuration not stated)", "max activity": "-15% [at 1.35 µM]"}, {"smiles": "O=C(CCC1N=C2c3ccccc3N=C(SCc3cccc(F)c3)N2C1=O)NC1CCCCC1", "note": "(configuration not stated)", "max activity": "-18.1% [at 2.6 µM]"}, {"smiles": "N#CCSC1=Nc2ccccc2C2=NC(CCC(=O)NCc3ccc(F)cc3)C(=O)N12", "note": "(configuration not stated)", "max activity": "22.5% [at 0.35 µM]"}, {"smiles": "C/C=C/c1ccc(C2[C@H]3CNC[C@@H]2N3S(=O)(=O)c2cccc(F)c2)cc1", "note": "(some centres not stated)", "max activity": "51.2%"}, {"smiles": "O=C(CC1N=C2c3ccccc3N=C(SCc3cc(=O)n4cc(Cl)ccc4n3)N2C1=O)NCc1ccccc1", "note": "(configuration not stated)", "max activity": "8.94%"}, {"smiles": "Cc1ccc(-c2coc(-c3ccc(NC(=O)c4ccco4)cc3)n2)c(C)c1", "max activity": "11.6%"}, {"smiles": "CCOc1ccc(-c2nc(CSc3nc4c(c(=O)[nH]3)CN(C(C)C)CC4)c(C)o2)cc1OC", "max activity": "21% [at 2.6 µM]"}, {"smiles": "COc1ccc(CNC(=O)CCC2N=C3c4ccccc4N=C(SCc4ccc(Cl)cc4)N3C2=O)cc1", "note": "(configuration not stated)", "max activity": "-5.19% [at 0.68 µM]"}, {"smiles": "O=C(CCC1N=C2c3ccccc3N=C(SCc3ccccc3F)N2C1=O)NCCc1ccccc1", "note": "(configuration not stated)", "max activity": "25.3% [at 0.16 µM]"}, {"smiles": "COc1ccc(CNC(=O)CCC2N=C3c4ccccc4N=C(SCc4ccccc4F)N3C2=O)cc1", "note": "(configuration not stated)", "max activity": "-23.7% [at 0.35 µM]"}, {"smiles": "O=C(CCC1N=C2c3ccccc3N=C(SCc3ccccc3F)N2C1=O)NCc1ccc(F)cc1", "note": "(configuration not stated)", "max activity": "12.5% [at 1.35 µM]"}]}]}
